# Compounds without any hit were thinned out: in the full panel of roughly 79,000, 15% have a hit. Values without a mark were called inactive. Active and inactive are the calls of the source. Rule as the data show it: active = growth inhibition above about 70%; inactive = the rest.
# Assays:
# [1] = NCI Yeast Anticancer Drug Screen. Data for the rad50 strain (AID 155);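 also: 0% = growth of vehicle-only cultures of the same strain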; conditions: S. cerevisiae rad50 strain growth inhibition; at 50.0 µM; hits give high values
# Summary of the method: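 Genetically altered yeast (DNA repair pathway); compound treatment; growth inhibition vs vehicle ctrl.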
# [2] = NCI Yeast Anticancer Drug Screen. Data for the mec2-1 strain (AID 157); conditions: S. cerevisiae mec2-1 strain, at 50.0 µM, hits give high values
# Summary of the method: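 Compounds were applied to mec2-1 yeast cells. Their growth was then compared with that of vehicle-treated cultures to give growth inhibition.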
# [3] = NCI Yeast Anticancer Drug Screen. Data for the sgs1 mgt1 strain (AID 161);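 also: 0% = growth of cultures given vehicle only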; conditions: S. cerevisiae sgs1 mgt1 strain, at 50.0 µM, hits give high values
# Summary of the method: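 Growth of a repair-deficient yeast mutant was monitored after compound treatment and expressed as inhibition relative to vehicle-treated cultures.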
# [4] = NCI Yeast Anticancer Drug Screen. Data for the cln2 rad14 strain (AID 165);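 also: 0% = growth equal to vehicle treated cultures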; conditions: S. cerevisiae cln2 rad14 strain, at 50.0 µM, hits give high values
# Summary of the method: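 Strain: cln2 rad14 yeast, altered in cell cycle control and DNA damage repair. Read-out: growth inhibition vs vehicle.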
# [5] = NCI Yeast Anticancer Drug Screen. Data for the bub3 strain (AID 167); conditions: S. cerevisiae bub3 mutant strain, at 50.0 µM, hits give high values
# Summary of the method: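 Yeast carrying a defined mutation is treated with each compound, and growth is compared with that of vehicle-exposed cells to give inhibition.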
# [6] = NCI Yeast Anticancer Drug Screen. Data for the mlh1 rad18 strain (AID 175); conditions: S. cerevisiae mlh1 rad18 strain growth inhibition; at 50.0 µM; hits give high values
# Summary of the method: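 A repair-deficient yeast strain is exposed to test compound, and growth is scored relative to vehicle-treated controls.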
SMILES,growth inhibition [1],growth inhibition [2],growth inhibition [3],growth inhibition [4],growth inhibition [5],growth inhibition [6]
CC(C)OC(=O)NCc1cccs1,-10.1%,-2.6%,6.7%,-92.8%,1.7%,-11.1%
CC(=O)OCC(=O)[C@@]1(O)CC[C@H]2[C@@H]3C[C@@H](C)[C@@]4(O)CC5(CC[C@]4(C)[C@H]3[C@@H](O)C[C@@]21C)OCC(C)(C)CO5,0.35%,16.2%,27.1%,28.6%,-6.2%,-11.2%
C[C@]12CC=CC(=O)[C@@]1(C)CCC(=O)C2,3.45%,0.95%,-9.05%,-25.4%,-4.7%,8.1%
Oc1cc(O)cc(/C=C/c2ccc(O)c(O)c2)c1,5.2%,-2.35%,6%,5.95%,18.4%,18.6%
O=c1nc(Oc2ccccc2)nc2ncccn12,47%,26.1%,40.5%,20.2%,50.6%,65%
CCOC(=O)C(CCN(C)C)C(=O)OCC,5.75%,-10.2%,2.8%,1.1%,-23.1%,14.2%
O=C(Nc1cc(Cl)ccc1Cl)Oc1c(Cl)cc(Cl)c(Cl)c1[N+](=O)[O-],10.2%,-37.1%,29.1%,-33.8%,-0.55%,15.8%
CC(=O)Nc1ccc(Br)cc1C,25.1%,1.95%,2.25%,-10.9%,-2.4%,30.6%
Cc1cc(N(CCO)CCO)c2ccc3cc4ccccc4cc3c2n1,38.5%,16.6%,9.35%,8.3%,18.3%,23.9%
O=P(O)(O)c1ccccc1Oc1ccccc1,7.8%,7.55%,26.3%,29.1%,8.05%,6.95%
COc1cc(NC(=O)CCN2CCOCC2)c2ncccc2c1,41.6%,3.6%,12.8%,-29.4%,18.9%,43%
CC(=O)OCCSSCCOC(C)=O,-4.9%,-26.4%,13%,6.55%,-1.9%,-3.75%
O=C(CC1Sc2ccccc2NC1=O)NNc1c(Cl)cc(Cl)cc1Cl (stereo unspecified),6.45%,0.9%,4%,17.3%,0.55%,33%
Nc1ccc(C(=O)O)c(N)c1,-4.35%,1.45%,-14.1%,-40.3%,-22.5%,-1.1%
O=C1CC2C(=O)N(Cc3ccccc3)C1C(S(=O)(=O)c1ccccc1)C2S(=O)(=O)c1ccccc1 (stereo unspecified),10.4%,9.4%,2.75%,26.9%,-8.7%,23.9%
CCC/C(=N/NC(=O)C1CCCO1)c1ccccc1 (stereo unspecified),-1.8%,18.4%,16.6%,-4.2%,7.5%,26%
O=S(=O)(Oc1ccc(Cl)cc1)c1cccc(S(=O)(=O)Oc2ccc(Cl)cc2)c1,12.8%,1.6%,-2.65%,-5.55%,5.5%,1.8%
CC[Si](C)(C)COC(N)=O,-23.2%,8.1%,-12.4%,-1.55%,-4.15%,-37%
C=C1CC[C@H]2C(C)=CC[C@@H]3[C@H](OC(=O)[C@H]3CN(C)C)[C@@H]12,8.05%,-4.45%,1.5%,32.7%,26.4%,16.2%
Oc1[nH]c2ccccc2c1N=NC(=S)Nc1ccccc1Cl,-8.2%,-2.3%,46.5%,36.2%,21.8%,26.2%
C=C1C(=O)O[C@@H]2/C=C(\C)CC/C=C(/COC(C)=O)C[C@@H](OC(C)=O)[C@@H]12,7.4%,-28.2%,20.1%,0.35%,-1.4%,-30.1%

SMILES,growth inhibition [1],growth inhibition [2],growth inhibition [3],growth inhibition [4],growth inhibition [5],growth inhibition [6]
CCCNC(=O)N1C(=O)c2ccccc2S1(=O)=O,-26.8%,-7.2%,7.85%,-26.1%,-14.1%,-22.6%
NC(=O)NNC(=O)Cc1ccccc1,1.35%,-0.25%,-1.95%,0.55%,-0.95%,-3.45%
Nc1ccccc1C(=O)ONC(=O)c1ccccc1,99.5% (active),99.6% (active),99.5% (active),99% (active),99.3% (active),99.3% (active)
O=C(Oc1ccccc1Cl)C1=C(C(=O)Oc2ccccc2Cl)CCC1,51.4%,-1.2%,45.5%,-1.45%,4.55%,9.75%
Cc1ccc(/C([O-])=C(/C(=S)Nc2ccccc2)[n+]2ccccc2)cc1,-5.3%,22%,7.55%,-22.1%,18.1%,13.1%
Nc1nc(Cl)cc(Nc2ccc3c(c2)CCC3)n1,15.2%,6.8%,26.5%,19.1%,23.6%,-20.4%
CCCCC(=O)Nc1ccc(S(=O)(=O)O)c(N=NC2C(=O)N(c3ccccc3)N=C2C)c1 (stereo unspecified),27.1%,-10.6%,5.6%,-13%,-3%,15%
CC1CCC2(C)CCC3(C)C(=CCC4C5(C)CCC(O)C(C)(C)C5CCC43C)C2C1C (stereo unspecified) (tested in a mixture with another compound),23.8%,-20.8%,9.95%,-5.8%,0.6%,17.1%
CN(C)c1ccc(/C=c2/sc3nc(=O)c(-c4ccccc4NC(=O)C(F)(F)F)nn3c2=O)cc1,3.95%,2.65%,-5.95%,-12.1%,-20.4%,-5.15%
CCC(C)NC(=O)c1ccccc1 (stereo unspecified),16.8%,17.7%,7.8%,-34.5%,1.75%,15.3%
Clc1ccc(C2=CSC3=NCCN23)cc1,3.45%,-1.4%,-9.55%,-97.3%,16.4%,1.25%
CCC(=O)Nc1ccc(C)cc1C,23.7%,12.9%,9.8%,13.7%,2.6%,3.45%
CC(=O)OCC1OC(n2c(C)c(N=Nc3ccccc3)c(C)c(C#N)c2=S)C(OC(C)=O)C(OC(C)=O)C1OC(C)=O (stereo unspecified),-17.7%,-17.6%,-1.7%,-1%,-10.3%,14.8%
O=C1OC(=O)C2C3C=CC(CC3)C12 (stereo unspecified),-1.35%,4%,-13.3%,-65%,-31.1%,-0.1%
CCOC(=O)C(C(=O)OCC)n1c(=O)c2c(ncn2C)n(C)c1=O,13.2%,-0.55%,-16.8%,16.1%,13%,10.3%
CC(O)(c1ccccc1)C1CC1 (stereo unspecified),-1.55%,-29.2%,-16.7%,-0.65%,-16.1%,-4.05%
c1ccc(B2OCC(C3OB(c4ccccc4)OC4COB(c5ccccc5)OC43)O2)cc1 (stereo unspecified),32.5%,-2.45%,-1.2%,-30.9%,-23.2%,23.6%
COc1ccc(C(=CCC(C)C2CCC3[C@@H]4C(OC(C)=O)CC5CC(OC(C)=O)CC[C@]5(C)C4CC(OC(C)=O)[C@]23C)c2ccc(OC)cc2)cc1 (stereo partly specified),1.2%,1.4%,-7.9%,13.5%,24.1%,-6.05%
CN1c2ccccc2N(C(=O)c2ccc([N+](=O)[O-])cc2)C(CC(=O)O)c2cccn21 (stereo unspecified),2.6%,-30.9%,-15.8%,4.6%,-16.3%,3%
CCN(CC)C(=O)CCC1(C)OCCO1,-4.8%,-12.1%,-25.3%,56.4%,-13.9%,6.45%

# From PubChem BioAssay (NCI)
